Drawing on PubChem BioAssay (NCATS), this text covers Potency, activation and activity change, negative = inhibition for 21 molecules.

Records with an inconclusive call do not appear. A number with no mark means an inactive call. The source made the active and inactive calls. Calls come from the whole dose curve; as a rule, active = well fitted curve in the direction sought with a large enough effect; inconclusive = small, poorly fitted or top-dose-only effect, or another doubt; inactive = no such curve, though single readings can be large; an effect the other way counts as inactive or inconclusive.

Assay [1] addresses Rap guanine nucleotide exchange factor 3 (Homo sapiens) (UniProt O95398). Put plainly: Confirmatory qHTS for agonist of cAMP-regulated guanine nucleotide exchange factor 3 (EPAC1) (AID 1645881).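 Note: EPAC1 catalysed release of BODIPY-GDP from Rap1B seen as fluorescence loss; 100% = effect of cAMP agonist control; nearly all actives have a fitted effect of over 75% in size.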 For orientation: In qHTS, concentration-response curves come from the screen itself.
Assay [2] concerns the target Rap guanine nucleotide exchange factor 4 (Homo sapiens) (UniProt Q8WZA2). Put plainly: Confirmatory qHTS for agonist of cAMP-regulated guanine nucleotide exchange factor 4 (EPAC2) (AID 1645884).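 Note: nucleotide exchange releases bodipy-GDP from Rap1 and this lowers its fluorescence; % is set by controls: 0 for no effect and ±100 for the full control effect; nearly all actives have a fitted effect of over 65% in size.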
Assay [3] shares this target. Put plainly: Confirmatory qHTS for antagonist of cAMP-regulated guanine nucleotide exchange factor 4 (EPAC2) (AID 1645885). For activity change, negative = inhibition: % is set by controls: 0 for no effect and ±100 for the full control effect. Note: nearly all actives have a fitted effect of over 25% in size. Note: potency is the fitted concentration of half-maximal effect.
For assay [4], the target named is Rap guanine nucleotide exchange factor 3 (Homo sapiens) (UniProt O95398). Briefly: Counterscreen qHTS for antagonist of cAMP-regulated guanine nucleotide exchange factor 3 (EPAC1) (AID 1645888).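 Note: fluorescence loss as bound BODIPY-GDP is released from Rap1B; % of control where 0% means no effect.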 In short, it runs like this: (§1)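 Rap1B-BODIPY-GDP 250 nM + GDP 50 uM; cpds 7-pt, final 9.74 nM–152 uM (activator mode) or from 7.32 nM upwards (inhibitor mode); RT; FI 480/540 nm at 5 and 30 min, then ± cAMP, reread.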
Sequence of Rap guanine nucleotide exchange factor 3 (Homo sapiens) (O95398 whole entry, looked up): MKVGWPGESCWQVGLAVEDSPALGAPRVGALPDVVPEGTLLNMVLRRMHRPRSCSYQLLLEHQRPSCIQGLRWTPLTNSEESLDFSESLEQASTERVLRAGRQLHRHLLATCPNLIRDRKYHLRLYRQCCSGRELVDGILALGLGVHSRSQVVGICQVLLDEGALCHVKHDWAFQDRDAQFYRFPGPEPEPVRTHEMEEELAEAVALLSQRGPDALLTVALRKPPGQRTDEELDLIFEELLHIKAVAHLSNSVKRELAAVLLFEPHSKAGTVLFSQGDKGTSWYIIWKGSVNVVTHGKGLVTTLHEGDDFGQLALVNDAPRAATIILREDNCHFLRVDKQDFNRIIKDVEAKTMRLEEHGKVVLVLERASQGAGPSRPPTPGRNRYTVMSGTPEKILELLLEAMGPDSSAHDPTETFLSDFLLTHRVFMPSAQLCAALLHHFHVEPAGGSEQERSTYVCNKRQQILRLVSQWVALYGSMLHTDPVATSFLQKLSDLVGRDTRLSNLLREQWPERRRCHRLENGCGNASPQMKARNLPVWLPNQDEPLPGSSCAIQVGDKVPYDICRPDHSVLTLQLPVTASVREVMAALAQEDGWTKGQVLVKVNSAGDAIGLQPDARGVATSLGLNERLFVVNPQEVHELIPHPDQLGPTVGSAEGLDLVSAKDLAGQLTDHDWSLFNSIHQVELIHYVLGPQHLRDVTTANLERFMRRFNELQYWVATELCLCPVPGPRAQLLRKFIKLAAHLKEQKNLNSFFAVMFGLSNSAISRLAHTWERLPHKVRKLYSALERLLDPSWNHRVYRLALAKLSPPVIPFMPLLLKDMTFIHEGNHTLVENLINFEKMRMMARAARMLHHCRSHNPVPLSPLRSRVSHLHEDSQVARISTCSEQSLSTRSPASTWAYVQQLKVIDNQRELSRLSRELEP
In general terms: Counterscreens check selectivity or assay interference.

Assay [5] has the same target. Briefly: Counterscreen qHTS for agonist of cAMP-regulated guanine nucleotide exchange factor 3 (EPAC1) (AID 1645889). For activation: % of control where 0% means no effect. Note: nearly all actives have a fitted effect of over 40% in size. Note: potency is the fitted concentration of half-maximal effect. In short, it runs like this:
as §1

Sequence of Rap guanine nucleotide exchange factor 4 (Homo sapiens) (Q8WZA2 whole entry, looked up): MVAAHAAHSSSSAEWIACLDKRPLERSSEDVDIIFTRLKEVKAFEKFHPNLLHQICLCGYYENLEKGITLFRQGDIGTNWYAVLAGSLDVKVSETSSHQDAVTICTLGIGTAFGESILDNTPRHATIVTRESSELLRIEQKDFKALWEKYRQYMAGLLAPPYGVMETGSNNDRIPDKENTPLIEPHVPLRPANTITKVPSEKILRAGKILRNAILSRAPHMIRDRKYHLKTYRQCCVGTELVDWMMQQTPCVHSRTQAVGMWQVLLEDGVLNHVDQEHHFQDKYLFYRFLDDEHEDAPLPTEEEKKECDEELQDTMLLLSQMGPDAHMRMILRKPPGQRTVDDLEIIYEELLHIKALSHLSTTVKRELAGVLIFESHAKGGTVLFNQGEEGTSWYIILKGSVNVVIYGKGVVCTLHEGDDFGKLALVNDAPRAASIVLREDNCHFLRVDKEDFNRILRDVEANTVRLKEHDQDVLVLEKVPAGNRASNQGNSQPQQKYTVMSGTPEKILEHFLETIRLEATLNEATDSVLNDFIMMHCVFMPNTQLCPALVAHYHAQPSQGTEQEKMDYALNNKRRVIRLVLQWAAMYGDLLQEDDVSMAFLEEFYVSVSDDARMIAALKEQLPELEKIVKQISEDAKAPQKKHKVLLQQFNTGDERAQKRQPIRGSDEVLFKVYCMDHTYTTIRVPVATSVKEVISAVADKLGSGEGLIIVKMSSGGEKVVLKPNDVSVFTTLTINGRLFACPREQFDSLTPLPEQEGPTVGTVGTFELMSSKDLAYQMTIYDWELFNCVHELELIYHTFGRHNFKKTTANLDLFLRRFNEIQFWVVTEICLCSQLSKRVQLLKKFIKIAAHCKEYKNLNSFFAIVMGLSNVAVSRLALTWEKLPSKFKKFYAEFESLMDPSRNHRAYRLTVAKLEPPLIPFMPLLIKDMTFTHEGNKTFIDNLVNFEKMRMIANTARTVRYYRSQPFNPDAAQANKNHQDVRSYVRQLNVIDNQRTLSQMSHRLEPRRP

`Cc1c([N+](=O)[O-])cnc(Sc2ccccc2)c1[N+](=O)[O-]`: the Potency result in assay [1], in assay [2], in assay [3], in assay [4] and in assay [5] was “inactive” in each case.
For `CCCc1nc2c(=O)n(C)c(=O)nc-2n(C)n1`, the Potency entry in assay [1], in assay [2], in assay [3], in assay [4] and in assay [5] was “inactive” in each case.
In the case of `O=C(NCc1ccccc1)c1ccc2c(=O)[nH]c3c(C(=O)NCC4CCCO4)sc(=S)n3c2c1` (stereo not given), the Potency result in assay [1], in assay [2], in assay [3], in assay [4] and in assay [5] was “inactive” throughout.
For `O=C(O)COc1ccc(/C=N/NC(=O)c2ccc(-c3csc(Nc4ccc(Cl)cc4)n3)cc2)cc1`, the Potency entry in assay [1], in assay [2], in assay [3], in assay [4] and in assay [5] was “inactive” throughout.
In the case of `CC1CCCN(c2nc3ccccc3nc2C(C#N)S(=O)(=O)c2ccccc2)C1` (stereo not given), the Potency result in assay [1], in assay [2], in assay [3] and in assay [4] was “inactive” in each case. Also, the Potency in assay [5] is 22.4 µM (active).
For `COC(=O)c1ccc(-c2ccc(/C=N/N3C(=O)C4C5C=CC(C6CC56)C4C3=O)o2)cc1` (stereo not given), the Potency result in assay [1] and in assay [3] was “inactive” each time. For the same molecule, the activation in assay [2] is 1.41% [at 17.1 µM, percent relative to cAMP agonist control]; in assay [5] it was 7.8% [at 30.8 µM]. The activity change, negative = inhibition in assay [4] is -3.98% [at 30.8 µM].
With `CS(=O)(=O)N1CCN(c2ccc([N+](=O)[O-])c(NCc3ccc(Cl)cc3)c2)CC1`, the Potency result in assay [1] and in assay [3] was “inactive” in each case. The activation in assay [2] is -0.717% [at 17.1 µM, percent relative to cAMP agonist control]; in assay [5] it was 12% [at 30.8 µM]. Besides, in assay [4], the activity change, negative = inhibition was -6.75% [at 30.8 µM].
On to `Cc1ccc(-c2ccc(CN3C(CC(C)C)C(=O)N(Cc4cn(CCC5OCCO5)nn4)CCS3(=O)=O)cc2)cc1` (stereo not given), for which the Potency result in assay [1], in assay [2], in assay [3], in assay [4] and in assay [5] was “inactive” in each case.
`C=Cc1ccc(Cn2nc(-c3ccccc3)ccc2=O)cc1`: the Potency result in assay [1] and in assay [3] was “inactive” in each case. For the same molecule, the activation in assay [2] was -8.97% [at 17.1 µM, percent relative to cAMP agonist control]; in assay [5], 15.7% [at 30.8 µM]. Besides, the activity change, negative = inhibition in assay [4] was -16.6% [at 30.8 µM].
Turning to `NS(=O)(=O)c1ccc(Nc2nc(-c3cccc([N+](=O)[O-])c3)cs2)cc1`, the Potency entry in assay [1] and in assay [3] was “inactive” throughout. The activation in assay [2] is 3.15% [at 17.1 µM, percent relative to cAMP agonist control]; in assay [5] it was 15.6% [at 30.8 µM]. The activity change, negative = inhibition in assay [4] was -4.36% [at 30.8 µM].
For `COc1ccccc1-n1c(C)c(C(=O)O)c2cc(OC)c3ccccc3c21`, the Potency result in assay [1], in assay [2], in assay [4] and in assay [5] was “inactive” throughout. Further, the Potency in assay [3] was 47.8 µM (active).
In the case of `N#CC1=C(N)Oc2cc(N)ccc2C1c1ccc(Cl)cc1` (stereo not given), the Potency result in assay [1], in assay [2], in assay [4] and in assay [5] was “inactive” each time. In assay [3], the Potency is 47.8 µM (active).
As to `CC(=O)Nc1c(C)nn(-c2ccccc2)c1N1CCC(C(=O)NCc2cccc(F)c2)CC1`, the Potency result in assay [1], in assay [2], in assay [3], in assay [4] and in assay [5] was “inactive” throughout.
In the case of `C/C=C/c1cc(OC)c2c(c1)[C@H](C)[C@@H](c1ccc(O)c(OC)c1)O2`, the Potency entry in assay [1], in assay [2], in assay [3], in assay [4] and in assay [5] was “inactive” each time.
Consider `Oc1ccc2ccccc2c1C=Nc1ccc(Cl)cn1`, for which the Potency result in assay [1], in assay [2], in assay [3], in assay [4] and in assay [5] was “inactive” in each case.
As to `CCOc1ccc2nc(NC3=NC(c4ccc(OC)cc4)CC(=O)N3)nc(C)c2c1` (stereo not given), the Potency entry in assay [1] and in assay [3] was “inactive” in each case. Further, the activation in assay [2] is 2.86% [at 17.1 µM, percent relative to cAMP agonist control]; in assay [5] it was 10.5% [at 30.8 µM]. Besides, the activity change, negative = inhibition in assay [4] is -8.36% [at 30.8 µM].
`OC(c1cc(F)cc(Cl)c1)c1ncc(-c2cccc(C(F)(F)F)c2)[nH]1` (stereo not given): the Potency entry in assay [1] and in assay [3] was “inactive” throughout. Further, the activation is -1.66% [at 17.1 µM, percent relative to cAMP agonist control] in assay [2] and 19.7% [at 30.8 µM] in assay [5]. Moreover, the activity change, negative = inhibition in assay [4] was -12% [at 30.8 µM].
On to `O=C(Cc1ccc(Cl)cc1)N/N=C/c1ccc(O)c(O)c1`, for which the Potency result in assay [1], in assay [2], in assay [3], in assay [4] and in assay [5] was “inactive” throughout.
Consider `CCC(CC)c1nnc(NC(=O)CSCc2c(C)noc2C)s1`, for which the Potency entry in assay [1], in assay [2], in assay [3], in assay [4] and in assay [5] was “inactive” in each case.
In the case of `CNc1ccc(/C=C/C(=O)c2ccc(C)cc2)cc1[N+](=O)[O-]`, the Potency result in assay [1] and in assay [3] was “inactive” in each case. Moreover, the activation in assay [2] is -1.81% [at 17.1 µM, percent relative to cAMP agonist control]; in assay [5], 21% [at 30.8 µM]. Besides, the activity change, negative = inhibition in assay [4] is 16.3% [at 30.8 µM].
With `O=C(N[C@H](Cc1ccc(Cl)cc1)C(=O)O)OCC1c2ccccc2-c2ccccc21`, the Potency entry in assay [1] and in assay [3] was “inactive” each time. For the same molecule, the activation was -11.8% [at 17.1 µM, percent relative to cAMP agonist control] in assay [2] and 8.84% [at 30.8 µM] in assay [5]. Further, the activity change, negative = inhibition in assay [4] is -5.81% [at 30.8 µM].
